Compound activity deposited in PubChem BioAssay by National Center for Advancing Translational Sciences (NCATS).
TGFb inhibitor = inhibitors of TGF-b signaling; hit rate 1.2% among 410,000; HepG2 CAGA-GFP TGF-b/SMAD3 reporter, GFP fluorescence, 18 h; TGF-beta stimulated, 500 pg/mL final; Potency, µM (top dose mostly 46.1 µM), for inactives: top-dose activity, negative = inhibition, hits mostly inhibitors; also: potency is read from the fitted curve at half-maximal effect; % is scaled to controls: 0 for no effect and ±100 for the full control effect; nearly all actives have a fitted effect of over 65% in size
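Using HEPG2 CAGA-GFP reporter cells at 1000 cells/well, we pinned test compounds, stimulated with recombinant TGF-beta (500 pg/mL final) and measured total well GFP after 18 h.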
D3 antag = antagonists of human D3 dopamine receptor; P35462; D3R cells, DiscoveRx beta-arrestin luminescence, antagonist mode; active compounds read low; max response, negative = inhibition, %; hit rate 2.5% among 360,000; AID 652054; in the data active = max response below about -50%; inconclusive = no clear call, values can overlap the other calls; also: % is scaled to controls: 0 for no effect and ±100 for the full control effect
Target sequence (P35462 whole entry, looked up): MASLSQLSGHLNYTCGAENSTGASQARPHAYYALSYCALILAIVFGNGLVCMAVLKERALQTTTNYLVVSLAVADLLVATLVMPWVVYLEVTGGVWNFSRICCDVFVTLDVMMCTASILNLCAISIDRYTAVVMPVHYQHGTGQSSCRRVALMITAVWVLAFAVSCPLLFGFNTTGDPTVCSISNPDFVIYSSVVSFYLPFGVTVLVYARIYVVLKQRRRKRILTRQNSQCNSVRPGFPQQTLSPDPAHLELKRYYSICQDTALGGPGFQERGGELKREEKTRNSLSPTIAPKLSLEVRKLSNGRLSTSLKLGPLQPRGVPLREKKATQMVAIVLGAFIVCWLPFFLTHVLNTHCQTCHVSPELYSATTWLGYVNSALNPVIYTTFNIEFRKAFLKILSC
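Cells plated overnight at 1500 cells/well, then exposed to library compounds with dopamine controls for 90 minutes at 37 degrees C. DiscoveRx reagent added for 30–60 minutes at room temperature; luminescence read, quantitative HTS format.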
HepG2 tox = HepG2 cytotoxicity, counter-screen for TGF-b inhibitors | hit rate 0.76% among 410,000 | HepG2 CAGA-GFP viability, ATP luminescence, 18 h | AID 588856 | Potency, µM (series often up to 46.1 µM), for inactives: top-dose activity change, negative = cytotoxicity, most hits filed as cytotoxic; also: potency is read from the fitted curve at half-maximal effect
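CellTiter-Glo luminescence gave cytotoxicity after 18 hours at 37 degrees C. The cells were HepG2 CAGA-GFP in 1% FBS DMEM, stimulated with 500 pg/mL TGF-beta after compound addition. %Activity was normalised to no-cell wells (complete cell-killing) and DMSO (no toxicity), and curves were fitted and classified.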
ATXN2 expr inh = reduces ATXN2 reporter expression in HEK-293 cells; hit rate 0.72% among 360,000; AID 1745845; Potency, µM (highest dose often 57 µM), without a hit: at the highest dose activity change, negative = inhibition, usual class: inhibitors; HEK-293 ATXN2-luciferase reporter, luminescence, 24 h; also: potency is read from the fitted curve at half-maximal effect; % is scaled to controls: 0 for no effect and ±100 for the full control effect; nearly all actives have a fitted effect of over 55% in size
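ATXN2-luciferase reporter cells (luciferase flanked by upstream and downstream ATXN2 gene portions) were treated 24 h at 37 °C with compounds at up to 57 uM. SteadyGlo luminescence gave expression; GF-AFC fluorescence gave viability.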
ATXN viability = viability counter-screen for ATXN expression inhibitors; AID 651635; S2 cells (HEK-293 line with an ATXN2-luciferase reporter) viability, CellTiter-Fluor protease fluorescence, 24 h; Potency, µM (doses to about 56.7 µM), actives largely listed as cytotoxic; hit rate 0.49% among 400,000; also: potency is read from the fitted curve at half-maximal effect; nearly all actives have a fitted effect of over 40% in size
D3 ag = activates the human D3 dopamine receptor; P35462; D3R DiscoveRx beta-arrestin cells, luminescence, 90 min; max activation, %; hit rate 0.58% among 410,000; AID 652048; in the data active = max activation above about 30%; also: 0% is about no effect
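Cells at 1500/well, incubated overnight, then treated with pinned compounds (dopamine as control) for 90 min at 37 degrees C. DiscoveRx reagent added for 30 - 60 minutes at room temperature; luminescence read.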
Active calls of the source: *; i = inactive; ? = inconclusive; . = no result shown; ! = a repeat was not active; [ ] = dose if it differs, or a comment. Most compounds without a hit are left out; they make up all but 4.8% or so of the library. Unless noted, calls follow the shape of the dose curve; as a rule, active = well fitted curve in the direction sought with a large enough effect; inconclusive = small, poorly fitted or top-dose-only effect, or another doubt; inactive = no such curve, though single readings can be large; an effect the other way counts as inactive or inconclusive.

SMILES	TGFb inhibitor	D3 antag	HepG2 tox	ATXN2 expr inh	ATXN viability	D3 ag
c1ccc(CN2CCC(CNc3ncnc4ccccc34)C2)cc1 (configuration not stated)	-2%	-64*	-5%	-30%	i	-16
Cc1ccccc1C(=O)N1CC/C(=N\OS(=O)(=O)O)c2ccc(Cl)cc21	.	.	.	-2%	i	6
CCOC(=O)CSc1nnc2n(-c3ccccc3)c(=O)c3c4c(sc3n12)COC(C(C)C)C4 (configuration not stated)	33%	.	17%	4%	i	-2
COc1ccc(/C=C/C(=O)c2c(C)cc(C)[nH]c2=O)c2ccccc12	18µM*	-23	13µM*	?	?	-1
COc1ccc(N(CC(O)CN2CCCCC2)S(=O)(=O)c2ccc(C)cc2)cc1 (configuration not stated)	11%	-80*	-30%	12%	i	-1
O=C(CC(C(=O)O)c1ccc(Cl)cc1)c1ccc(Br)cc1 (configuration not stated)	-4%	14	10µM*	15%	i	15
CCOC(=O)CSc1nc2ccccc2n2cnnc12	-1%	-51*	-17%	1%	i	-9
CSc1ccc(CCNC(=O)CCc2c(C)nc3c(-c4ccccc4)c(C)nn3c2C)cc1	?	.	-35%	-15%	i	6
COc1ccccc1N1CCN(CC(O)COCCOc2ccc(Br)cc2)CC1 (configuration not stated)	?	-86*	-46%	-27%	i	-12
O=C(Cc1ccc(Cl)cc1)c1c[nH]c(C(=O)NCc2cccnc2)c1	-28%	-2	7%	.	2.5µM*	0
COc1ccc(-c2cc(C(F)(F)F)nc(SCC(=O)NC(C)c3ccccc3)n2)cc1 (configuration not stated)	-4%	.	-26%	-30%	?	-10
COc1ccc(/C=C/C(=O)c2ccc(Cl)s2)cc1O	-27%	-72*	-95%	18%	i	-8
COc1cc(/C=C/c2cncc(/C=C/c3cc(OC)c(OC)c(OC)c3)c2)cc(OC)c1OC	18%	.	3%	.	.	.
CCOC(=O)[C@@H](N)CCC(=O)N[C@@H](CSCc1ccccc1)C(=O)N[C@@H](C(=O)OCC)c1ccccc1	.	.	.	-2%	.	.
Cc1ccccc1N=C1Nc2ccccc2N[C@]12C[C@H]1CCCC(=O)N3CC[C@@H](C2)[C@@H]13	8%	.	35%	.	.	.
CC(C)Cc1nc2oc3c(Cl)ncnc3c2c2c1CCCC2	17%	-26	5%	32µM*	?	-3
COc1ccccc1N1C(=O)N(C(C)=O)C2C1Nc1ccccc1N2C (configuration not stated)	?	?	-88%	25µM*	i	-6
CCCCn1nnnc1C(c1ccccc1)N1CCN(C(C)=O)CC1 (configuration not stated)	.	9	.	6%	i	13
O=C(NCCN1CCN(c2ccccc2F)CC1)c1cccn2c(=O)c3ccccc3nc12	19%	-50*	0%	5%	i	-17
O=C(COc1ccccc1C(=O)Nc1cccnc1)Nc1ccc(Br)cc1	3%	.	4%	.	.	.
COc1cccc(-c2nc(SCC(=O)Nc3ccc4c(c3)OCCO4)c(-c3ccc(C)cc3)[nH]2)c1	?	.	-5%	?	?	-1
CCCNC(=O)C1(C)CCCN(Cc2cccc3ccccc23)C1 (configuration not stated)	-6%	-2	-22%	?	i	0
O=C(/C=C/NNC(=O)c1ccccc1)c1ccc([N+](=O)[O-])cc1	?	-28	-49%	7.5µM*	?	-8
CCc1nnc2c(Nc3cccc(F)c3)nc3ccc(C(=O)c4ccccc4)cc3n12	-3%	.	2%	-16%	i	-10
Oc1ccc(/C=C/c2nc(-c3ccccc3O)n(-c3ccccc3)n2)cc1	?	12	-100%	-28%	?	26
SMILES	TGFb inhibitor	D3 antag	HepG2 tox	ATXN2 expr inh	ATXN viability	D3 ag
CCOc1ccc(NC(=O)CNC(=O)c2nn(-c3ccc(OC)c(OC)c3)c(=O)c3ccccc23)cc1	-15%	86	10%	2%	i	37*
CN(C)S(=O)(=O)c1ccc2c(c1)C(=Cc1cc3c([nH]1)CCCC3)C(=O)N2	.	.	.	27%	.	.
OC[C@H]1O[C@@H](n2cnc3c2NC=NC[C@H]3O)C[C@@H]1O	.	.	.	.	i	44*
CCOc1ccc(C(=O)Nc2nnc(S(=O)(=O)N(CC)c3ccccc3C)s2)cc1	-13%	.	-5%	.	.	-21
COc1ccc(C)cc1NC1(c2ccccc2)C(=O)c2ccccc2C1=O	-6%	.	1%	7%	i	7
CCOC(=O)C1=C(C)N=c2s/c(=C\c3ccc(OC(C)=O)c(OCC)c3)c(=O)n2C1/C=C/c1ccccc1 (configuration not stated)	-2%	-56*	0%	-26%	i	-5
CC(C(=O)Nc1ccc(C(F)(F)F)cc1)N(C)CC(=O)N1CCN(Cc2ccccc2)CC1 (configuration not stated)	?	-2	-16%	-19%	i	-11
COC(=O)[C@@H]1[C@@H](C#N)C2(c3ccccc3-c3ccccc32)N(c2ccc(Cl)cc2)N1C#N	?	-54*	-68%	10µM*	28µM*	-6
C=CCSc1nsc(NC(=O)Nc2ccc(F)cc2)n1	6.3µM*	0	-38%	?	8.9µM*	-1
C[C@@H]1CCC(=O)N(CC[C@H](Sc2ccccc2)c2ccccc2)CC1	18µM*!	6	-2%	-7%	?	-8
CC(C)(C)n1ncc2c(=O)n(Cc3ccccc3SC(F)(F)F)cnc21	?	.	-21%	.	.	.
CCc1ccc(CNCc2c(C(=O)O)n(Cc3cccc(F)c3)c3cc(OC)ccc23)cc1	?	.	-101%	?	32µM*	-14
C(=C\c1ccc2ccccc2n1)/c1ccccc1	?	28	10µM*!	.	i	-7
COc1cccc(-c2noc(Cn3nc(C(=O)O)c4ccccc4c3=O)n2)c1	18%	3	-4%	26%	i	8
Cc1nc(N2CCN(Cc3ccc4c(c3)OCO4)CC2)nc2c1C(=O)CC(c1ccco1)C2 (configuration not stated)	7%	-72*	-21%	-16%	i	-51
Cn1c(COc2ccccc2)nnc1SCCSc1nnc(COc2ccccc2)n1C	0%	11	2%	-10%	i	-1
CN(CCC(=O)Nc1ccc(Cl)cc1)Cc1ccccc1	-4%	-97*	-6%	-20%	i	-23
COc1ccc(NC(=O)CNC(=O)c2nn(-c3ccc(OC)c(Cl)c3)c(=O)c3ccccc23)c(OC)c1	-27%	82	-15%	-6%	?	30*
